This is a sample that favours compounds with a hit; in the whole collection about 7.9% have one here.
HT1080 IDH1KD tx: toxicity to HT-1080 IDH1 knockdown cells (counter line); Potency, µM (highest dose often 46.1 µM), for inactives: at the top dose activity, negative = toxicity, usual class: cytotoxic; AID 686971; hit rate 2% among 360,000; HT-1080 IDH1 knockdown viability, ATP luminescence, 48 h;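 also: 0% = DMSO wells and -100% = cell-free medium wells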
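Knockdown cells (IDH1KD HT-1080) received compounds 2 h after plating at 750 cells/well and were kept 48 h at 37 °C in 5% FBS RPMI. A CellTiter-Glo luminescence read gave % activity for curve fitting.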
HT1080-NT tox: kills 2HG-producing HT-1080-NT fibrosarcoma cells. HT-1080-NT fibrosarcoma viability, CellTiter-Glo ATP luminescence, 48 h. Potency, µM (doses to about 46.1 µM), for inactives: at the highest dose activity, negative = less viability, usual class: cytotoxic. hit rate 1.6% among 360,000;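 also: NT is the 2HG producing partner of a matched IDH1 knockdown line; 0% = DMSO-treated cells and -100% = media-only wells without cells; nearly all actives have a fitted effect of over 55% in size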
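Read-out is CellTiter-Glo luminescence after 10 minutes at room temperature, following 48 hours' compound treatment of HT-1080-NT cells (750 cells/well, RPMI, 5% FBS, 37 degrees C).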
MCF10A rerep: DNA re-replication induction in MCF 10a cells; MCF 10A DNA re-replication, Hoechst nuclear intensity, 48 h; Potency, µM (top dose mostly 46.1 µM), for the others: at the highest dose activity, positive = re-replication, most hits filed as activators; hit rate 2.9% among 350,000; AID 624296; also: % of control where 0% means no effect; nearly all actives have a fitted effect of over 50% in size
KB-V1 MDR tox: kills drug-selected multidrug resistant KB-V1 cells | KB-V1 MDR cells viability, CellTiter-Glo, 72 h | Potency, µM (highest dose often 46.1 µM), actives largely listed as cytotoxic | hit rate 3.4% among 400,000 | AID 1347076; also: % is scaled to controls: 0 for no effect and ±100 for the full control effect; nearly all actives have a fitted effect of over 60% in size
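KB-V1 MDR subline cells in DMEM (phenol-red free, 10% FBS) exposed to compounds in qHTS concentration series for 72 h at 37 degrees C. Viability read by CellTiter-Glo luminescence; concentration-effect curves fitted after normalization and correction.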
SW480 rereplic: inducers of DNA re-replication in SW480 colon cancer cells. SW480 DNA re-replication, Hoechst DNA content imaging, 48 h. Potency, µM (titrated, usually from 46.1 µM), without a hit: top-dose re-replication activation, usual class: activators. hit rate 1.8% among 340,000; also: % of control where 0% means no effect; nearly all actives have a fitted effect of over 55% in size
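First, 250 cells per well were seeded. Next, compound or vehicle (23 nL) was pinned in, plates sat 48 hr at 37 C. Finally Hoechst was added for 40 min before fluorescence scanning.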
KB-3-1 tox: KB-3-1 parental cell cytotoxicity; hit rate 1.4% among 400,000; AID 1347075; KB-3-1 viability, CellTiter-Glo ATP luminescence, 72 h; Potency, µM (top dose mostly 46.1 µM), hits mostly cytotoxic; also: % is scaled to controls: 0 for no effect and ±100 for the full control effect; nearly all actives have a fitted effect of over 60% in size
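Cytotoxicity measured as CellTiter-Glo luminescence after 72 h at 37 C. Compound titrations were pinned onto drug-naive KB-3-1 parental adenocarcinoma cells grown in DMEM with 10% FBS, and normalized data fitted to concentration-response curves.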
* = called active by the depositor; i = inactive; ? = inconclusive; . = no result shown; [ ] = remark or other dose. Calls follow the shape of the dose curve; as a rule, active = well fitted curve in the direction sought with a large enough effect; inconclusive = small, poorly fitted or top-dose-only effect, or another doubt; inactive = no such curve, though single readings can be large; an effect the other way counts as inactive or inconclusive. Potency is read from the fitted curve at half-maximal effect.

SMILES | HT1080 IDH1KD tx | HT1080-NT tox | MCF10A rerep | KB-V1 MDR tox | SW480 rereplic | KB-3-1 tox
O=C(Nc1ccc(Br)cc1)c1cc(Br)cc(Br)c1O | . | . | ? | . | -3% | .
Oc1ccc2c3c1OC1c4oc5ccccc5c4C[C@@]4(O)[C@@H](C2)N(CC2CC2)CC[C@]314 (stereo partly specified) | ? | ? | 4% | ? | 0.92µM* | i
C=C1C=C(C(F)F)n2ncc(C(=O)NCc3ccccc3F)c2N1 | . | . | . | i | . | ?
C[C@]12CC[C@H]3[C@@H](CC=C4C[C@@H](O)CC[C@@]43C)[C@@H]1CC[C@@H]2O | . | . | 2% | . | -3% | .
CCC(=NCC1CCCO1)c1c(O)n(Cc2ccccc2)c(=O)[nH]c1=O (stereo unspecified) | 7% | 7% | 2% | 4.1µM* | 1% | i
C=C1C(O)[C@@H]2O[C@]3(CC[C@H](/C=C/C(C)[C@@H]4CC(C)=CC5(O[C@H](C[C@@](C)(O)C(=O)O)CCC5O)O4)O3)CC[C@H]2O[C@@H]1C(O)CC(C)[C@H]1OC2(CCCCO2)CCC1C (stereo partly specified) | 0.0082µM* | ? | ? | i | -18% | ?
C=CCc1cc(C=C2C(=O)NC(=O)NC2=O)cc(OC)c1OCc1ccc(C(=O)O)cc1 | 8% | -6% | ? | i | -34% | i
CCCCC(CC)COP(=O)(OCC(CC)CCCC)OCC(CC)CCCC (stereo unspecified) | -4% | ? | 10% | ? | ? | ?
O=C1NC(=O)N(c2ccccc2F)C(=O)/C1=C/c1cn(CC(=O)N2CCOCC2)c2ccccc12 | ? | ? | 21µM* | i | 6% | i
C/C(CC(c1ccccc1)c1c(O)c2ccccc2oc1=O)=N\NC(N)=S (stereo unspecified) | 9% | 0% | -31% | ? | 16µM* | i
Cc1ccc(-c2nc(CN3C(=O)CN=C(c4ccccc4)c4ccccc43)c(C)o2)cc1 | . | . | . | i | . | i
CCC(NC(=O)OC(C)(C)C)C(=O)Oc1cc(C)cc2oc(=O)c3c(c12)CCC3 (stereo unspecified) | 16% | 14% | 24% | 15µM* | 1% | i
O=C1CC(N2CCN(c3ccccc3)CC2)C(=O)N1CCc1ccccc1 (stereo unspecified) | 5% | 5% | ? | ? | -3% | i
CCCCn1c(N)c(C(=O)NCCN2CCOCC2)c2nc3ccccc3nc21 | ? | ? | 21µM* | i | 18µM* | i
Cc1cccc2sc(NC(=O)c3cccn(Cc4ccccc4)c3=O)nc12 | . | . | . | i | . | i
N[C@@H](Cc1ccc(N(CCCl)CCCl)cc1)C(=O)O | ? | 0% | ? | i | ? | i
CC(C)c1ccc(N2C(=O)NC(=O)/C(=C/C=C/c3ccco3)C2=O)cc1 | ? | 21% | 6.5µM* | ? | ? | 15µM*
Nc1nc(F)nc2c1ncn2[C@@H]1O[C@H](CO)[C@@H](O)[C@@H]1O | ? | ? | -4% | 0.65µM* | 11% | 0.65µM*
COC(=O)c1ccc(NC(=O)c2cccn(Cc3ccccc3C)c2=O)cc1 | . | . | . | ? | . | i
COc1ccccc1NC(=O)COC(=O)c1cn(C)c2ccccc12 | 5% | -1% | 9% | 9.2µM* | -5% | i
Cc1ccc2c(c1)CCCN2N=O | -6% | -1% | ? | i | 1% | i
Oc1ccc2c3c1OC1c4[nH]c5ccccc5c4C[C@@]4(O)C(C2)N(CC2CC2)CC[C@]314 (stereo partly specified) | ? | ? | ? | i | -17% | i
C[C@]12CCC3C(CCC4=CC(O)CC[C@@]43/C=N/O)C1(O)CCC2C1=CC(=O)OC1 (stereo partly specified) | 0.82µM* | 3.3µM* | ? | 0.65µM* | 3.7µM* | 0.29µM*
OC(O)C(Cl)(Cl)Cl | . | . | -6% | . | 1% | .
CCOC(=O)[C@]12Cc3cc4ccccc4cc3[C@H]1N(Cc1ccccc1)C(=O)c1ccccc12 | 15µM* | 16µM* | . | ? | . | 5.2µM*
SMILES | HT1080 IDH1KD tx | HT1080-NT tox | MCF10A rerep | KB-V1 MDR tox | SW480 rereplic | KB-3-1 tox
CCN1C(=O)NC(=O)/C(=C\c2cn(CC(=O)N3CCCC3)c3ccccc23)C1=O | -1% | -8% | 0% | i | 10% | i
CC(C)c1ccc(OCC(=O)N2CCN(CCc3ccncc3)CC2)cc1 | . | . | . | i | . | i
BrCCc1ccccc1 | . | . | 20% | i | -80% | i
Cc1nn(Cc2ccccc2Cl)c(C)c1C(=O)NC1CCCc2ccccc21 (stereo unspecified) | 2% | 0% | ? | i | 23% | i
C=CCn1c(O)c(C(CC)=Nc2cc(OC)ccc2OC)c(=O)[nH]c1=O | 1% | -2% | 20% | ? | -22% | i
c1ccc2c(c1)cc1ccc3cccc4ccc2c1c34 | -5% | -2% | ? | i | 21µM* | i
CCC(=Nc1ccc(OC)cc1OC)c1c(O)[nH]c(=O)[nH]c1=O | -3% | 6% | ? | 10µM* | -9% | ?
COc1ccc(CNC(=O)/C=C/c2ccc3[nH]cc(CCN(C)C)c3c2)cc1 | -22% | -2% | 7% | i | 3.2µM* | i
CCOC(=O)[C@]12Cc3cc(Cl)ccc3[C@H]1N(C)C(=O)c1ccccc12 | 1% | 3% | . | i | . | ?
Cc1sc(NC(=O)Cn2c(=O)oc3ccccc32)nc1-c1ccc(Cl)cc1 | ? | ? | ? | i | -2% | ?
Cc1ccc(C(=O)CN2CCOCC2)cc1 | . | . | . | i | . | i
O=C(/C=C/c1ccccc1)C1C(=O)c2ccccc2C1=O | -2% | 3% | ? | 3.7µM* | -6% | ?
C[C@H](CO)N1C[C@H](C)[C@@H](CN(C)C(=O)NC2CCCCC2)Oc2c(cccc2N(C)C)C1=O | -11% | 0% | -35% | i | ? | i
COc1ccc(C2=CC(c3ccc(OC)c(OC)c3)c3c(c4ccccc4oc3=O)O2)cc1OC (stereo unspecified) | ? | ? | 2.9µM* | i | 13µM* | ?
Cc1ccccc1NC(=O)Cc1nc(COC(=O)Cc2ccccc2)cs1 | -8% | -10%[9.24 µM] | 7% | ? | -15% | i
Cc1cc(C)c(N=Cc2c(O)[nH]c(=O)[nH]c2=O)c(C)c1 | 2% | 10% | -1% | 5.2µM* | -1% | 6.5µM*

Assay outcomes as filed in PubChem BioAssay.
